# A selection: hits, their analogues and other compounds. The true share with any hit is near 2.2%.
# BaF3 tox – counter-screen for JAK2V617F inhibitors: parental Ba/F3 viability inhibitors; 1.1% of 220,000 active; CellTiter-Glo ATP luminescence; inhibition, % at 5.6 µM;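 active = inhibition above a per-campaign cutoff, the mean inhibition of all tested compounds plus 3 SD, cut at about 27% in these data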;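 also: 0% = DMSO wells and 100% = JAK Inhibitor I control wells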
# IEC-6 tox-1 – counter-screen for KLF5 inhibitors: cytotoxicity in IEC-6 cells | AID 1825 | 0.78% of 290,000 active | IEC-6 cytotoxicity, luminescence viability | inhibition, % at 5 µM;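 also: 0% = plate median of test compound wells and 100% = cytotoxic reference compound wells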
# KLF5 inhibitor – suppresses KLF5 promoter-driven expression | DLD-1 KLF5 promoter-luciferase reporter, luminescence | inhibition, % at 5 µM | 0.23% of 290,000 active | AID 1700;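 active = inhibition above a per-plate limit of that plate's mean compound inhibition plus 3 SD, cut at about 60% in these data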;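 also: 0% = DMSO wells and 100% = LY294002 at 200 µM; higher means less KLF5 promoter-driven luciferase light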
# aSyn UTR inh – MLPCN primary screen, SNCA 5' untranslated region | alpha-synuclein 5'UTR reporter, inhibitor activity | inhibition, % (tested at 7.5 µM) | 0.82% of 300,000 active; in the data active = inhibition above about 60%; inconclusive = no clear call, values can overlap the other calls;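 also: H4 neuroglioblastoma cells stably carrying SNCA 5'UTR luciferase fusion; 0% = DMSO wells and 100% = positive control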
# Ba/F3 V617F tox – lowers viability of Ba/F3 cells expressing EpoR and JAK2V617F; ATP luminescence; 1.1% of 220,000 active; inhibition, % at 5.6 µM;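 active = inhibition above the campaign mean plus 3 SD over all tested compounds, cut at about 24% in these data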;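 also: cytokine-independent growth of Ba/F3 cells driven by EpoR plus mutant JAK2; 0% = DMSO-treated cells and 100% = JAK inhibitor I control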
# APP 5UTR inh – APP translation inhibition; SH-SY5Y APP 5'UTR-luciferase reporter, luminescence; inhibition, % at 2 µM; 0.82% of 190,000 active; AID 1285;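 active = inhibition above a set limit, derived from the sample mean plus 3 SD, cut at about 45% in these data; inconclusive = one replicate passes the limit while the other fails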
# KLF5 inh confirm – confirmation of KLF5 inhibitors | shares compounds with KLF5 inhibitor | DLD-1 KLF5 promoter firefly luciferase reporter, luminescence | inhibition, % at 4 µM | 79% of 610 active | AID 1834;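 active = inhibition above a set limit taken from the earlier primary screen, cut at about 63% in these data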;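 also: 0% = DMSO wells and 100% = LY294002 at 200 µM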
# IEC-6 tox-2 – rat IEC-6 cytotoxicity, KLF5 inhibitor counter-screen. shares compounds with KLF5 inhibitor. IEC-6 rat intestinal cells, viability luminescence. inhibition, % at 4 µM. 56% of 610 active. AID 1905; in the data active = inhibition above about 23%;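 also: cells exposed to compounds for 48 hours before viability read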
# IEC-6 cytotox cf – confirmation of cytotoxic compounds in rat IEC-6 intestinal epithelial cells | shares compounds with IEC-6 tox-1 | AID 1907 | IEC-6 rat intestinal epithelial viability, luminescence | inhibition, % at 5 µM | 63% of 1,900 active;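 also: 0% = vehicle and 100% = reference cytotoxic drug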
# Active calls of the source: *; ? = inconclusive; / = no result shown. Rule as the data show it, unless noted: active = inhibition above about 22%; inactive = the rest.
SMILES,BaF3 tox,IEC-6 tox-1,KLF5 inhibitor,aSyn UTR inh,Ba/F3 V617F tox,APP 5UTR inh,KLF5 inh confirm,IEC-6 tox-2,IEC-6 cytotox cf
Cc1ccc(S(=O)(=O)Cc2ccc(C(=O)N3CCN(c4cccc(C)c4C)CC3)o2)cc1,/,77*,64*,88*,/,/,68*,57*,56*
CCOc1ccccc1C1CC(=O)Nc2cc3c(cc21)OCCO3 (centres undefined),78*,66*,60,92*,80*,14,/,/,54*
Cc1ccc(NC(=O)c2ccc(NS(=O)(=O)c3c(C)noc3C)cc2)cc1C,2,6,-33,8,0,-9,/,/,/
CCN(CC)c1ccc(NC(=O)c2cc(OC)cc(OC)c2)c(C)c1,78*,78*,75*,-23,78*,92*,79*,60*,60*
CCCN(CC(=O)Nc1ccccc1C)C(=O)c1ccc(COc2ccccc2)cc1,/,-5,-71,-16,/,/,/,/,/
COc1ccc(/C(O)=C2/C(=O)C(=O)N(c3ccccn3)C2c2cccc(Cl)c2)cc1 (centres undefined),/,1,-32,-15,/,/,/,/,/
O=C(Nc1ccc(OC(=O)c2ccco2)cc1)c1ccco1,4,0,-32,-5,-3,-11,/,/,/
COC(=O)C1CC23C=CCN4CCC5(c6ccccc6NC15C2C)C43 (centres undefined),/,88*,62*,94*,/,/,79*,59*,59*
O=C(Nc1nc2ccc(F)cc2s1)c1ccc(N2CCCC2=O)cc1,/,/,/,-155,/,/,/,/,/
COC(=O)CCn1[nH]c(=O)c2ccccc2c1=O,5,5,-2,4,0,4,/,/,/
CCOC(=O)CSC1=C(C#N)C(c2ccc(C)o2)CC(=O)N1 (centres undefined),79*,83*,55,78*,74*,95*,/,/,59*
O=C(N/N=C/c1cc(Cl)ccc1O)c1cccnc1,/,60*,79*,-10,/,/,89*,16,29*
Cc1ccsc1C(=O)N1CCCC(CO)(Cc2ccccc2)C1 (centres undefined),/,-3,-18,-46,/,/,/,/,/
CCCCCCn1c(=O)[nH]c2c(c1=O)CCC2,4,-3,-12,-6,-4,/,/,/,/
COC(=O)c1ccccc1NC1=C/C(=N\S(=O)(=O)c2ccc(C(=O)O)cc2)c2ccccc2C1=O,/,28*,-6,3,/,/,/,/,13
COc1cc(CNCCc2ccc(S(N)(=O)=O)cc2)ccc1OCc1ccc(Cl)cc1,12,-2,-8,-64,1,11,/,/,/
Cc1cccc(-c2nc3c(c(SCC(=O)N4CCOCC4)n2)COC(C)(C)C3)c1,/,-5,-16,-1,/,/,/,/,/
O=c1[nH]c(/C=C2\C=Nc3ccccc32)c(O)n1Cc1ccccc1F,67*,41*,-12,32,99*,63*,/,/,37*
Cc1cc(C(=O)NC2CCCc3c2cnn3-c2ccc(C)c(C)c2)nc(C)n1 (centres undefined),/,3,-1,-2,/,/,/,/,/
COc1cc(-c2noc(C)c2/C=C/c2cccc([N+](=O)[O-])c2)cc(OC)c1OC,/,79*,64*,69*,/,/,79*,54*,54*
COc1cccc(N2CCN(C(=O)c3ccc(CS(=O)c4ccc(C)cc4)o3)CC2)c1 (centres undefined),/,85*,74*,97*,/,/,92*,85*,59*
O=C(O)COCC(=O)Nc1ccc(OCCc2ccccc2)cc1,/,-1,-7,-22,/,/,/,/,/
O=C(Nn1cnnc1)c1ccc(Cl)c(Cl)c1,/,-6,-39,3,/,/,/,/,/
CCCCS(=O)(=O)/C=C\C=C/S(=O)(=O)CCCC,105*,102*,103*,-9,101*,98*,92*,100*,40*
COc1cccc(/C=N/Nc2ccnc(=O)[nH]2)c1O,/,97*,81*,19,/,/,11,8,24*
SMILES,BaF3 tox,IEC-6 tox-1,KLF5 inhibitor,aSyn UTR inh,Ba/F3 V617F tox,APP 5UTR inh,KLF5 inh confirm,IEC-6 tox-2,IEC-6 cytotox cf
COC(=O)c1sc(N)c(C(=O)OC)c1COC(=O)c1c(C)noc1C,73*,66*,68*,40,71*,43,42,35*,42*
O=C1CCCN1S(=O)(=O)c1ccc(F)cc1,/,-4,-1,-5,/,/,/,/,/
CCCCCCCCCC[n+]1cccc2c3ccccc3ccc21,92*,52*,96*,-37,101*,24,65*,38*,36*
C/C(=N\NC(=O)c1c([N+](=O)[O-])c(C)nn1C)c1ccc(NC(=O)C2CCCC2)cc1,/,77*,65*,81*,/,/,76*,54*,64*
O=C(Nc1nc2ccccc2[nH]1)c1ccccc1F,46*,43*,76*,108*,50*,1,75*,46*,57*
CCOC(=O)C1CCN(Cc2ccccc2C(F)(F)F)CC1,-2,-3,22,31,-3,-54,/,/,/
CCC1CCCCN1CCCNC(=O)C1CCN(Cc2nc(-c3ccc(Cl)cc3)oc2C)CC1 (centres undefined),/,47*,-35,13,/,/,/,/,70*
COc1ccc(C(=O)/C=C2/C(=O)Nc3ccccc32)cc1,/,2,-20,-99,/,/,/,/,/
CCn1c2ccccc2c2cc(NC(=O)c3cc(OC)c(OC)c(OC)c3)ccc21,86*,92*,83*,-23,87*,8,89*,86*,89*
N#Cc1ccc(-c2cccs2)nc1SCc1cccnc1,69*,79*,62*,90*,73*,/,75*,64*,64*
COc1ccc(-c2nn(-c3ccccc3)cc2/C=N/NC(N)=S)cc1OC,82*,72*,69*,90*,82*,95*,71*,59*,62*
CCCNS(=O)(=O)c1ccc(CCC(=O)Nc2ccc3c(c2)OCCO3)cc1,3,-2,-12,-1,-3,6,/,/,/
Cc1cc(C)c2nc(N3C(=O)C(O)=C(C(=O)c4ccco4)C3c3ccco3)sc2c1 (centres undefined),/,-11,-43,-15,/,/,/,/,/
COc1cccc(Cn2c(NCc3ccccn3)nc3c2c(=O)n(C)c(=O)n3C)c1,1,2,-12,/,1,-20,/,/,/
COc1ccc(OC)c(Nc2c3c(nc4ccccc24)CCC3)c1,/,85*,64*,106*,/,/,111*,63*,58*
COc1ccc(C2=Nn3c(nnc3-c3ccc(OC)cc3)SC2)cc1,76*,82*,53,100*,64*,93*,/,/,58*
COc1ccc(CCNC(=O)c2ccc(-c3ccc([N+](=O)[O-])cc3)o2)cc1OC,4,-2,8,-50,-2,-2,/,/,/
Cc1ccc(C)c(N(CC(=O)NCc2ccco2)C(=O)CNS(=O)(=O)c2ccccc2)c1,/,-5,-34,11,/,/,/,/,/
